PLC-beta3 inh – blocks human PLC-beta3 enzyme activity; 370,000 compounds, 0.18% hits; inhibition, % at 12.2 µM; AID 720704; Q01970; Purified PLC-beta3, fluorogenic substrate, fluorescence; in the data active = inhibition above about 11%
PLC-gamma1 inh – inhibitors of human phospholipase C gamma1 | AID 720700 | P19174 | inhibition, % at 12.2 µM | purified PLC-gamma1, fluorogenic substrate, fluorescence | 370,000 compounds, 0.84% hits; in the data active = inhibition above about 9.5%
FAS-TE inh – FAS thioesterase (human) inhibition. recombinant FAS-TE, OMFH fluorogenic substrate, fluorescence endpoint. inhibition, % at 15 µM. 360,000 compounds, 0.67% hits. AID 602261;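 active = compounds whose normalised, plate-corrected inhibition of enzyme fluorescence in the single-dose primary screen is 50% or more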
Target sequence (P49327 whole entry, looked up): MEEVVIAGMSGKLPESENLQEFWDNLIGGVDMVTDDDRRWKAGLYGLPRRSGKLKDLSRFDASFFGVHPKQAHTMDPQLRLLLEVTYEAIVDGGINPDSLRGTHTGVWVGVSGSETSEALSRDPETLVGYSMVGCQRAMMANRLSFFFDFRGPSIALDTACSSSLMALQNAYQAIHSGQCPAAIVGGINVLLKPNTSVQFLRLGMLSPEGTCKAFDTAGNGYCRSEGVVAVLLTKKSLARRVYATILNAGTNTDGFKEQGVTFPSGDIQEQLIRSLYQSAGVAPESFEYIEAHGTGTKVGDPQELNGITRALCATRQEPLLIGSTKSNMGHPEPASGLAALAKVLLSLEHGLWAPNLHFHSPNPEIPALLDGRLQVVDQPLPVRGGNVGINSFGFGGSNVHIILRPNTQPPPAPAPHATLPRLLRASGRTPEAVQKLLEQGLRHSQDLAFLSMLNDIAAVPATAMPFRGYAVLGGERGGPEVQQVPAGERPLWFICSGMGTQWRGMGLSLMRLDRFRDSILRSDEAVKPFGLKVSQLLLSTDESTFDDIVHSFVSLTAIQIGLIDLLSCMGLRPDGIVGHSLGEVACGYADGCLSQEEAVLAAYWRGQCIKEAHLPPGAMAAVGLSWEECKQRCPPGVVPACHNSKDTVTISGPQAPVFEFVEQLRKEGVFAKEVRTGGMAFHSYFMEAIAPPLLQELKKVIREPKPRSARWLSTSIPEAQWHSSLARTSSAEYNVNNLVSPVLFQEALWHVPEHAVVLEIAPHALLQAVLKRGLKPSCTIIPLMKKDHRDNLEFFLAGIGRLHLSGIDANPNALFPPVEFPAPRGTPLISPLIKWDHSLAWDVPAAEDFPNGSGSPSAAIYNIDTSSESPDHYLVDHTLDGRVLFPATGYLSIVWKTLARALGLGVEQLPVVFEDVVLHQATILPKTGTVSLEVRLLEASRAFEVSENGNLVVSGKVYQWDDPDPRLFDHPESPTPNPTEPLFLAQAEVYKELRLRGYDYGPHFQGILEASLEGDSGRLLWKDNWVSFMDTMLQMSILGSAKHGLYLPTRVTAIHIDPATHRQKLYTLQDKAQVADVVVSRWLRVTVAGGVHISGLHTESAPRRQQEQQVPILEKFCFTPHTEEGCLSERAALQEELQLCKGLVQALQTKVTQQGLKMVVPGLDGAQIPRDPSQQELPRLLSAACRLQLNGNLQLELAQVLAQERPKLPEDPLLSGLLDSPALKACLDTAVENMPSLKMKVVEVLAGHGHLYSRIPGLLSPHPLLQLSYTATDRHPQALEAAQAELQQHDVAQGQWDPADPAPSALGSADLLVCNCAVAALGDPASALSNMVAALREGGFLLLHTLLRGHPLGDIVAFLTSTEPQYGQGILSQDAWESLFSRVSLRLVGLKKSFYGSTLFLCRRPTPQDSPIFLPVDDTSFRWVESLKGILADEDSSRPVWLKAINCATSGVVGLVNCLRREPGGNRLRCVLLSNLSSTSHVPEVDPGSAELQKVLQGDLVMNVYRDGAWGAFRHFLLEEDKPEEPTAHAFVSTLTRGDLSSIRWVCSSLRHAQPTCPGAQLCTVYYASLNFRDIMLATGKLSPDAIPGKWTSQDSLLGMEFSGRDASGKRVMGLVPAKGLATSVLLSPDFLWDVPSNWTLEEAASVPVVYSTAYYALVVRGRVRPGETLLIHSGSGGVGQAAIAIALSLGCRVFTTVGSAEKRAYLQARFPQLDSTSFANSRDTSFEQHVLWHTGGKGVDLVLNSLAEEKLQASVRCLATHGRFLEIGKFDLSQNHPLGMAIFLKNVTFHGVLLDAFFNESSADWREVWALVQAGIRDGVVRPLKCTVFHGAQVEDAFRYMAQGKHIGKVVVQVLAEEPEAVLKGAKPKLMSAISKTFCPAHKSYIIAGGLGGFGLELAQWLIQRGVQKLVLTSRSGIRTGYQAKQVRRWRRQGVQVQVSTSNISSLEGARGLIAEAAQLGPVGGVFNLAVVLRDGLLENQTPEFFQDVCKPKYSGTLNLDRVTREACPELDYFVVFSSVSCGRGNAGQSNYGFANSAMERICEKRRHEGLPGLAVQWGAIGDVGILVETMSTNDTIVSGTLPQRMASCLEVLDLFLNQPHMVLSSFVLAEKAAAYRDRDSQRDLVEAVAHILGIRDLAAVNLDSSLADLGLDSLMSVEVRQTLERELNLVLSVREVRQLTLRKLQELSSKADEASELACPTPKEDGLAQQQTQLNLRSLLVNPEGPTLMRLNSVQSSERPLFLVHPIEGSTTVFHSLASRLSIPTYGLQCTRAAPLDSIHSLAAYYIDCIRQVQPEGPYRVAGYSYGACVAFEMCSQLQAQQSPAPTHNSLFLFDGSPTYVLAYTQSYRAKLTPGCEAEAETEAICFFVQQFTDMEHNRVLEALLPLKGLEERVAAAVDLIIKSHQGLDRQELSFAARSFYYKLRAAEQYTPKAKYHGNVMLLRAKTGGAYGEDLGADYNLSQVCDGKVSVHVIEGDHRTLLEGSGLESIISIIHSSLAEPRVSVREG
H9c2 protect – modulators protecting cardiomyocytes from myocardial damage | H9c2 cardiomyocytes, H2O2 injury protection, ATPLite, 2 h | 360,000 compounds, 0.63% hits | protection from H2O2 cell death, % at 20 µM;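 active = compounds giving at least 50% protection of heart cells from peroxide-induced death in the single-dose screen, raw or plate-pattern-corrected value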
FAS-TE inh conf – FAS thioesterase (human) inhibition, confirmation. shares compounds with FAS-TE inh. recombinant FAS-TE, OMFH fluorogenic substrate, fluorescence. inhibition, % at 15 µM. 2,300 compounds, 45% hits. AID 624325;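 active = compounds inhibiting the enzyme by at least 50% at 15 µM in any one of the replicates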
Of the large screens only hits and unclear results are named; the others gave an inactive call (follow-up assays come after a bar, where shown). Rows were chosen to be rich in hits. Some 2.2% of all compounds tested hit in one or more screens of this group.

CN(C)c1ccc(NC(=O)CSc2nnc(C3CCCCC3)n2N)cc1	none
O=C(NCC(c1ccccc1)c1ccccc1)[C@H](Cc1c[nH]c2ccccc12)NC1(C(=O)NC2CCCCC2)CCN(Cc2ccccc2)CC1	none (no result: FAS-TE inh, H9c2 protect)
O=C(CC1C[C@H](C(=O)N2CCOCC2)[C@@]2(CCC3CCCC3)c3[nH]c4ccccc4c3CCN2C1=O)NCCN1CCOCC1 (stereo partly specified)	FAS-TE inh 76 | FAS-TE inh conf 87
COc1ccc2c(c1)OC[C@H]1[C@H]2N2C(=O)c3cc(Cl)ccc3NC(=O)[C@@]2(C)[C@H]1c1ccccc1	FAS-TE inh 67 (no result: PLC-beta3 inh, PLC-gamma1 inh) | FAS-TE inh conf inactive
COc1ccc(NC(=O)CN(C)C(=O)c2sc3cc(Cl)ccc3c2Cl)cc1	none
COc1ccc(CNC(=O)/C=C/c2cc([N+](=O)[O-])ccc2OC(F)F)cc1	FAS-TE inh 82 | FAS-TE inh conf 65
O=C(O)CSc1cc(C(=O)c2ccccc2O)cn2c(=O)c3c(-c4ccccc4)csc3nc12	FAS-TE inh 70 | FAS-TE inh conf 79
Cc1ccc(-n2c(Cc3cccs3)nnc2SCc2ccc(Br)cc2)cc1	none (no result: FAS-TE inh, H9c2 protect)
Cn1c(N2CCCC2)nc2c1c(=O)[nH]c(=O)n2C	none
Cc1ccc(Cn2c(SCC(=O)N3CC(=O)Nc4ccccc43)nc3ccccc3c2=O)cc1	FAS-TE inh 53 | FAS-TE inh conf inactive
O=C(COC(=O)c1cc([N+](=O)[O-])ccc1N1CCOCC1)Nc1cc(F)ccc1F	FAS-TE inh 85 | FAS-TE inh conf 51
CCCC(=O)Oc1ccc2c(C)cc(=O)oc2c1	none
Cc1cccc(OCCCN2CCC(C(O)(c3ccccc3)c3ccccc3)CC2)c1	none (no result: FAS-TE inh, H9c2 protect)
CCOC(=O)N1CCN(C(=O)C[C@H]2C[C@@]3(C(=O)OC)C(=C[C@H](C(C)(C)C)O[C@@H]3C)N(CCc3ccc(OC)c(OC)c3)C2=O)CC1	none (no result: FAS-TE inh, H9c2 protect)
COc1ccc(-c2nn(-c3ccccc3)cc2/C=N/NC(=S)NC(C)C)cc1OC	FAS-TE inh 56 | FAS-TE inh conf inactive
O=C(CNc1cc(S(=O)(=O)N2CCCC2)ccc1OCC(F)(F)F)Nc1cccc(C(F)(F)F)c1	FAS-TE inh 64 | FAS-TE inh conf inactive
COc1ccc(N2C(=O)C3C4c5ccccc5C(C=Nc5ccc(C)cc5C)(c5ccccc54)C3C2=O)cc1 (stereo unspecified)	FAS-TE inh 56 | FAS-TE inh conf inactive
COc1ccc2c(c1)OC[C@H]1[C@H]2N2C(=O)c3cc(F)ccc3NC(=O)[C@@]2(C)[C@H]1c1ccccc1	FAS-TE inh 74 | FAS-TE inh conf inactive
Cc1ncc(CO)c2c1Oc1nc(-c3ccccc3)nc(SCC(=O)N3CCOCC3)c1C2	none
O=C(CN1CCN(c2ccccc2F)CC1)c1ccc(O)c(O)c1	H9c2 protect 53
Cc1ccc(-n2c(SCC(=O)Nc3cc(S(=O)(=O)N4CCOCC4)ccc3Cl)nc3ccccc3c2=O)cc1	FAS-TE inh 95 | FAS-TE inh conf inactive
O=S(=O)(Nc1cccc(-c2ccc(N3CCCCCC3)nn2)c1)c1ccc(F)cc1	FAS-TE inh 62 | FAS-TE inh conf inactive
CC(C)(C)c1ccc(-c2noc(CCC(=O)NC3CC3)n2)cc1	none (no result: FAS-TE inh, H9c2 protect)
CC(C)c1ccccc1NC(=O)COC(=O)c1cc([N+](=O)[O-])ccc1N1CCOCC1	FAS-TE inh 74 | FAS-TE inh conf 65
CCCC(=O)c1ccc(O)cc1O	none
Cc1ccc(NC(=S)NCCc2ccc(F)cc2)c(C)c1	none
COc1ccc(C(=O)OC(C)C(=O)NC(C)CCc2ccccc2)cc1[N+](=O)[O-] (stereo unspecified)	FAS-TE inh 59 | FAS-TE inh conf 32
CN(C)S(=O)(=O)c1ccc(N2CCCC2)c(C(=O)Nc2nc3ccc(F)cc3s2)c1	FAS-TE inh 71 | FAS-TE inh conf inactive
O=C(NCCOc1ccccc1)c1cc([N+](=O)[O-])ccc1N1CCOCC1	FAS-TE inh 57 | FAS-TE inh conf inactive
C[C@@H](NC(=O)C[C@@H]1C[C@@H]2c3cc(NS(=O)(=O)c4ccc(F)cc4)ccc3O[C@@H]2[C@@H](CO)O1)c1ccccc1	none
COc1ccc(C(=O)OCC(=O)NCCCc2ccccc2)cc1[N+](=O)[O-]	FAS-TE inh 79 | FAS-TE inh conf 79
O=C(Nc1ccccc1)C1CCCCC1	none
COc1ccc2c(c1)C(=O)N1[C@H]3c4cc(Cl)ccc4OC[C@@H]3[C@H](c3ccccc3)[C@]1(C)C(=O)N2	FAS-TE inh 64 | FAS-TE inh conf 45
CN1C(=O)C(=O)/C(=C(/O)c2ccc(Br)cc2)C1c1ccccc1F (stereo unspecified)	none
O=C(CN1C(=O)c2ccc([N+](=O)[O-])cc2C1=O)NCCC1=CCCCC1	FAS-TE inh 54 | FAS-TE inh conf 54
O=C1N=c2ccc([N+](=O)[O-])cc2=C1c1sc(=O)[nH]c1O	FAS-TE inh 56 | FAS-TE inh conf 66
Cc1sc2ncnc(N/N=C/c3ccc(O)cc3)c2c1C	none
O=[N+]([O-])c1ccc(Cn2ccc3ccc(-c4ccc5ccn(Cc6ccccc6)c5c4)cc32)cc1	none (no result: FAS-TE inh, H9c2 protect)
N#CC(c1nc2ccccc2nc1N1CCCC1)S(=O)(=O)c1ccccc1 (stereo unspecified)	none
CC(C)OC(=O)[C@H]1[C@H](c2ccc(Cl)cc2)[C@@](C#N)(C(N)=O)[C@@H]2C=CC(C(N)=O)=CN21	FAS-TE inh 59 (no result: PLC-beta3 inh, PLC-gamma1 inh) | FAS-TE inh conf 59
COc1ccccc1NC(=O)COC(=O)c1cc([N+](=O)[O-])ccc1N1CCCC1	FAS-TE inh 70 | FAS-TE inh conf 63
CC1Oc2ccccc2N(CC(=O)Nc2ccc3c(c2)OCO3)C1=O (stereo unspecified)	none

High-throughput results (PubChem)
